Results on six compounds are retold here after PubChem BioAssay (EPA / NIEHS).

Conditions in all cases: mRNA level, 48 h; actives raise or lower the signal
Read-out in assay [1]: ABC Transporter (ABCC3), ABCC3 (gene 8714)
Nature of the assay: LTEA_HepaRG_ABCC3: Life Technologies and Expression Analysis (LTEA) Assay for ABC Transporter (ABCC3) using HepaRG (AID 2283462). The essentials: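 Transcript level by TaqMan qRT-PCR, normalised to three housekeeping genes, fitted in both directions relative to vehicle. Chemicals tested in duplicate at eight half-log concentrations up to 100 uM for 48 h on HepaRG cells (0.5% DMSO).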

Read-out in assay [2]: ABC Transporter (ABCB11), ABCB11 (gene 8647)
Kind of assay: LTEA_HepaRG_ABCB11: Life Technologies and Expression Analysis (LTEA) Assay for ABC Transporter (ABCB11) using HepaRG (AID 2283463). The essentials: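 ABCB11 transcript levels are read by Fluidigm TaqMan qRT-PCR after 48 h chemical treatment of human HepaRG cells. Concentrations span 100 uM downward in half-log steps with 0.5% DMSO; gain or loss is fitted against DMSO controls.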

Read-out in assay [3]: ABC Transporter (ABCC2), ABCC2 (gene 1244)
Kind of assay: LTEA_HepaRG_ABCC2: Life Technologies and Expression Analysis (LTEA) Assay for ABC Transporter (ABCC2) using HepaRG (AID 2283464). The essentials:
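Endpoint is ABCC2 transcript level from qRT-PCR, normalized to three housekeeping genes and fitted bidirectionally relative to DMSO. Human HepaRG cells received test chemical for 48 h at up to 100 uM (8 points, half-log steps, 0.5% DMSO), duplicate wells.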

Read-out in assay [4]: Broad substrate specificity ATP-binding cassette transporter ABCG2 (Homo sapiens) (UniProt Q9UNQ0)
Kind of assay: LTEA_HepaRG_ABCG2: Life Technologies and Expression Analysis (LTEA) Assay for ABC Transporter (ABCG2) using HepaRG (AID 2283465). The essentials: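 Read-out is ABCG2 mRNA induction or loss quantified by qRT-PCR after 48 h chemical treatment of human HepaRG cells, normalized to three housekeeping genes. Concentrations reached 100 uM top in half-log steps; fitting was bidirectional against 0.5% DMSO.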

Read-out in assay [5]: ATP-citrate lyase (ACLY), ACLY (gene 47)
Kind of assay: LTEA_HepaRG_ACLY: Life Technologies and Expression Analysis (LTEA) Assay for ATP-citrate lyase (ACLY) using HepaRG (AID 2283466). The essentials:
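HepaRG, 48 h exposure, 8-pt half-log dilutions (top 100 uM), 0.5% DMSO. Readout: ACLY mRNA, TaqMan qRT-PCR, housekeeping-normalized (ACTB/GAPDH/POLR2A). Bidirectional curve fit vs DMSO.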

Read-out in assay [6]: Peroxisomal acyl-coenzyme A oxidase 1 (ACOX1) gene, ACOX1 (gene 51)
Kind of assay: LTEA_HepaRG_ACOX1: Life Technologies and Expression Analysis (LTEA) Assay for Peroxisomal acyl-coenzyme A oxidase 1 (ACOX1) gene using HepaRG (AID 2283467). The essentials:
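Measured by qRT-PCR against three housekeeping genes: ACOX1 transcript change in human HepaRG cells after 48 h dosing. Concentrations ran up to 100 uM in half-log steps. Curves were fitted bidirectionally relative to 0.5% DMSO.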

Read-out in assay [7]: Alkaline Phosphatase, Placental (ALPP) gene, ALPP (gene 250)
Nature of the assay: LTEA_HepaRG_ALPP: Life Technologies and Expression Analysis (LTEA) Assay for Alkaline Phosphatase, Placental (ALPP) gene using HepaRG (AID 2283468).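 For AC50: differentiated human HepaRG liver cells in serum-free induction medium.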 The essentials:
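ALPP transcript level, measured by qRT-PCR and normalized to three housekeeping genes (ACTB, GAPDH, POLR2A), after 48 h dosing of differentiated HepaRG in serum-free induction medium. Top concentration 100 uM with half-log dilutions (8 points, 0.5% DMSO, duplicates); bidirectional fitting relative to DMSO.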

Read-out in assay [8]: Bcl-2 (BAD) gene, BAD (gene 572)
Nature of the assay: LTEA_HepaRG_BAD: Life Technologies and Expression Analysis (LTEA) Assay for Bcl-2 (BAD) gene using HepaRG (AID 2283469). The essentials: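 BAD transcript change, measured by qRT-PCR against three housekeeping genes and fitted in both directions relative to 0.5% DMSO, after 48 h chemical treatment of human HepaRG liver cells at concentrations up to 100 uM.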

Read-out in assay [9]: Bcl-2 (BAX) gene, BAX (gene 581)
Kind of assay: LTEA_HepaRG_BAX: Life Technologies and Expression Analysis (LTEA) Assay for Bcl-2 (BAX) gene using HepaRG (AID 2283470). The essentials:
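Concentration-response endpoint fitted in both directions relative to 0.5% DMSO vehicle. Human HepaRG cultures receive test chemicals for 48 h at up to 100 uM; BAX mRNA is quantified by qRT-PCR against housekeeping genes.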

Read-out in assay [10]: adenosine kinase (ADK) gene, ADK (gene 132)
Nature of the assay: LTEA_HepaRG_ADK: Life Technologies and Expression Analysis (LTEA) Assay for adenosine kinase (ADK) gene using HepaRG (AID 2283471). The essentials: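 Differentiated HepaRG cells dosed 48 h in serum-free induction medium, 0.5% DMSO vehicle, eight half-log concentrations from 100 uM, in duplicate. ADK mRNA by TaqMan qRT-PCR normalised to ACTB, GAPDH, POLR2A; bidirectional fit versus DMSO.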

Read-out in assay [11]: Alpha-fetoprotein (AFP) gene, AFP (gene 174)
Nature of the assay: LTEA_HepaRG_AFP: Life Technologies and Expression Analysis (LTEA) Assay for Alpha-fetoprotein (AFP) gene using HepaRG (AID 2283472). The essentials:
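After a 48 h plating period, cells are moved to serum-free induction medium and dosed in duplicate (100 uM maximum, half-log dilutions, 0.5% DMSO) for another 48 h. Total RNA goes to TaqMan qRT-PCR; AFP signal is housekeeping-normalized.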

Read-out in the next assay: BCL2L11 (gene 10018)
Kind of assay: LTEA_HepaRG_BCL2L11: Life Technologies and Expression Analysis (LTEA) Assay for Bcl-2 (BCL2L11) gene using HepaRG (AID 2283473). The essentials:
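BCL2L11 transcript levels are measured by Fluidigm qRT-PCR, normalized to three housekeeping genes. HepaRG cultures were plated 48 h, then treated 48 h with test chemical (top 100 uM, half-log, 0.5% DMSO vehicle); curves were fitted bidirectionally against DMSO.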

Read-out in assay [12]: Apolipoprotein A-V (APOA5) gene, APOA5 (gene 116519)
Nature of the assay: LTEA_HepaRG_APOA5: Life Technologies and Expression Analysis (LTEA) Assay for Apolipoprotein A-V (APOA5) gene using HepaRG (AID 2283474). The essentials:
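APOA5 transcript levels were quantified by qRT-PCR, normalized to three housekeeping genes, after 48 h chemical treatment of HepaRG cells (8 points, 100 uM maximum, half-log steps, 0.5% DMSO). Curves fitted in both directions against vehicle.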

Read-out in assay [13]: Apoptosis regulator Bcl-2 (Homo sapiens) (UniProt P10415)
Nature of the assay: LTEA_HepaRG_BCL2: Life Technologies and Expression Analysis (LTEA) Assay for Bcl-2 gene using HepaRG (AID 2283475). The essentials: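 Expression change of BCL2 mRNA in HepaRG after 48 h dosing, quantified by TaqMan qRT-PCR against three endogenous controls. Concentration-response used eight points up to 100 uM, vehicle 0.5% DMSO.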

Read-out in the next assay: Caspase-3 (Homo sapiens) (UniProt P42574)
Kind of assay: LTEA_HepaRG_CASP3: Life Technologies and Expression Analysis (LTEA) Assay for cysteine-aspartic acid protease (CASP3) using HepaRG (AID 2283477). The essentials:
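Expression of CASP3 was quantified by TaqMan qRT-PCR against three housekeeping genes (ACTB, GAPDH, POLR2A), bidirectionally versus 0.5% DMSO. HepaRG cultures received compounds in duplicate, top 100 uM with half-log steps, for 48 h in serum-free induction medium.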

Read-out in assay [14]: Cytochrome P450 (CYP24A1), CYP24A1 (gene 1591)
Kind of assay: LTEA_HepaRG_CYP24A1: Life Technologies and Expression Analysis (LTEA) Assay for Cytochrome P450 (CYP24A1) using HepaRG (AID 2283478). The essentials:
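mRNA of CYP24A1 quantified by TaqMan qRT-PCR (ACTB/GAPDH/POLR2A normalization) after 48 h chemical exposure of HepaRG cells, top concentration 100 uM, half-log steps, 0.5% DMSO vehicle, duplicates. Curves fitted bidirectionally against DMSO baseline.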

Read-out in assay [15]: Cytochrome P450 (CYP1A2), CYP1A2 (gene 1544)
Nature of the assay: LTEA_HepaRG_CYP1A2: Life Technologies and Expression Analysis (LTEA) Assay for Cytochrome P450 (CYP1A2) using HepaRG (AID 2283479). The essentials: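 CYP1A2 transcript measured by TaqMan qRT-PCR against three housekeeping genes after 48-hour chemical exposure of HepaRG cells. Eight-point half-log series topping at 100 uM in 0.5% DMSO, duplicates; gain or loss fitted relative to vehicle.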

Read-out in assay [16]: cysteine-aspartic acid protease (CASP8), CASP8 (gene 841)
Nature of the assay: LTEA_HepaRG_CASP8: Life Technologies and Expression Analysis (LTEA) Assay for cysteine-aspartic acid protease (CASP8) using HepaRG (AID 2283480). The essentials:
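HepaRG, 48 h exposure, duplicate wells; 8 conc, half-log from 100 uM, 0.5% DMSO. Serum-free induction medium. CASP8 mRNA by TaqMan qRT-PCR, norm. ACTB/GAPDH/POLR2A; gain/loss fitted vs DMSO.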

Read-out in assay [17]: Cytochrome P450 (CYP2B6), CYP2B6 (gene 1555)
Nature of the assay: LTEA_HepaRG_CYP2B6: Life Technologies and Expression Analysis (LTEA) Assay for Cytochrome P450 (CYP2B6) using HepaRG (AID 2283481). The essentials:
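CYP2B6 transcript level quantified by qRT-PCR against three housekeeping genes, fitted bidirectionally relative to DMSO. HepaRG cultures received chemicals for 48 h, 8-point half-log series from 100 uM in 0.5% DMSO, duplicate wells, serum-free induction medium.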

Read-out in assay [18]: Bcl-2 (BID) gene, BID (gene 637)
Kind of assay: LTEA_HepaRG_BID: Life Technologies and Expression Analysis (LTEA) Assay for Bcl-2 (BID) gene using HepaRG (AID 2283476). The essentials: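 Gain or loss of BID expression is fitted relative to 0.5% DMSO vehicle. Human HepaRG liver cells received a 48 h chemical exposure over an eight-point concentration range.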

Active and inactive are the calls of the source. Rule for the calls: active = hit-call score of the fitted dose curve at least 0.9, where 1 is the maximum; inactive = score below 0.9.

Sequence of Apoptosis regulator Bcl-2 (Homo sapiens) (P10415 whole entry, looked up): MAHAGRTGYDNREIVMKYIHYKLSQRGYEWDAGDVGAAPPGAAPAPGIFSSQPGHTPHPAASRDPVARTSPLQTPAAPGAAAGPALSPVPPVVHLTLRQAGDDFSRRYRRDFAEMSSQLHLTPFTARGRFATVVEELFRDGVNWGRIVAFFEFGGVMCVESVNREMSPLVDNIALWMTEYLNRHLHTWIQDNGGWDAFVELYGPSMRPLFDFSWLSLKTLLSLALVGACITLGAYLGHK
Sequence of Broad substrate specificity ATP-binding cassette transporter ABCG2 (Homo sapiens) (Q9UNQ0 whole entry, looked up): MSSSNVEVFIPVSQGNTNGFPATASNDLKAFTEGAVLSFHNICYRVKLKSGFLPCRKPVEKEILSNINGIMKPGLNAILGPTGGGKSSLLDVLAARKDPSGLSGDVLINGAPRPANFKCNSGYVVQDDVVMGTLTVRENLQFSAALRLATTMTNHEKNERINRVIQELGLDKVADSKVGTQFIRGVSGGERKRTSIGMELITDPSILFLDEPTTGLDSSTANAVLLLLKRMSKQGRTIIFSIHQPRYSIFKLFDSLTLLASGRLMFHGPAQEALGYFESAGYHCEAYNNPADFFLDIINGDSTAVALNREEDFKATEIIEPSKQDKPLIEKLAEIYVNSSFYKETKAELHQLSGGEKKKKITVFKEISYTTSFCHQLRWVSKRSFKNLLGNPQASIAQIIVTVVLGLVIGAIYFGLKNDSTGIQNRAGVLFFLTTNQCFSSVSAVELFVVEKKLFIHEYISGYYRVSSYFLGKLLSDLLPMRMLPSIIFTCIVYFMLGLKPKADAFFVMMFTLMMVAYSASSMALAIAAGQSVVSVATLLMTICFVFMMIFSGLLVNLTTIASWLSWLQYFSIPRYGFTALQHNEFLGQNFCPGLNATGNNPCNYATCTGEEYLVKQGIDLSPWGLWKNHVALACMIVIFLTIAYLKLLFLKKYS
Sequence of Caspase-3 (Homo sapiens) (P42574 whole entry, looked up): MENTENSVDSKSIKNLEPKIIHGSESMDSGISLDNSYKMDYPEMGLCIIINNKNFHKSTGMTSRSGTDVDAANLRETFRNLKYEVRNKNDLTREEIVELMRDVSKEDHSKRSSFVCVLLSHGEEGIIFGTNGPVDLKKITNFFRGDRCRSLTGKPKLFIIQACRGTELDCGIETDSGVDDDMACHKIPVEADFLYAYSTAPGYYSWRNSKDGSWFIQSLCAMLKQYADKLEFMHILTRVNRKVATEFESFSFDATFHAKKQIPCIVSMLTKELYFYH

The AC50 is the concentration giving half of the maximal activity seen. On to `FC(F)C(F)(F)OCC(Cn1cncn1)c1ccc(Cl)cc1Cl` (configuration not stated), for which the AC50 was 21.1 µM (active) in [1]; 36.6 µM (active) in assay [2]; 75.9 µM (active) in assay [3]; 15 µM (active) in [4]; 12.2 µM (active) in assay [5]; 53.6 µM (active) in assay [6]. Further, the AC50 is 55 µM (active) in [7]; 32.3 µM (active) in [9]; 20.2 µM (active) in assay [11]; 35.6 µM (active) in assay [12]; 30.2 µM (active) in assay [13]; 82 µM (active) in the assay with Caspase-3 (Homo sapiens). Also, the values for the AC50 in assay [15] and in [17] were 28.6 µM (active) and 31.7 µM (active), respectively. Further, the call (in assay [8]; in [10]; with BCL2L11 (gene 10018); in assay [14]; in assay [16]) was inactive.

Turning to `CCOC(=O)COc1cc(-c2nn(C)c(OC(F)F)c2Cl)c(F)cc1Cl`, the compound was classed as inactive in assay [1], in assay [2], in [4], in assay [5], in [6] and in assay [7]. Moreover, the compound was classed as inactive (in assay [8]; in [9]; in assay [10]; in assay [11]; in the assay with BCL2L11 (gene 10018); in assay [12]). Further, the compound was called inactive (in assay [13]; with Caspase-3 (Homo sapiens); in assay [14]; in assay [15]; in assay [16]). For the same compound, the AC50 in assay [3] was 50 µM (active); in [17], 63.5 µM (active).

For the compound `CC(C)=CC1C(C(=O)OCN2C(=O)C3=C(CCCC3)C2=O)C1(C)C` (configuration not stated), the compound was called inactive in assay [1], in assay [2], in assay [3], in [4], in assay [5] and in assay [6]. Also, the call (in assay [7]; in assay [8]; in assay [9]; in assay [10]; in assay [11]; with BCL2L11 (gene 10018)) was inactive. Besides, the call (in [12]; in assay [13]; in [18]; in the assay with Caspase-3 (Homo sapiens); in assay [14]; in assay [16]) was inactive. In addition, the AC50 in [15] is 31.5 µM (active); in assay [17], 50 µM (active).

For `CC1=NNC(=O)N(/N=C/c2cccnc2)C1`, the compound was classed as inactive in assay [1], in assay [2], in [3], in assay [4], in assay [5] and in [6]. The compound was classed as inactive (in assay [7]; in assay [8]; in [10]; in [11]; in the assay with BCL2L11 (gene 10018); in assay [12]). Besides, the call (in assay [13]; with Caspase-3 (Homo sapiens); in assay [14]; in assay [17]) was inactive. For the same compound, the AC50 in [15] is 6.84 µM (active).

Consider `CCCCSP(=O)(SCCCC)SCCCC`, for which the outcome in assay [1], in assay [3], in assay [5], in assay [6], in assay [7] and in [9] was inactive. Moreover, the result (in [10]; with BCL2L11 (gene 10018); in [12]; in assay [13]; in assay [18]; with Caspase-3 (Homo sapiens)) was inactive. Besides, the result in assay [14] was inactive. The AC50 in assay [2] is 73.9 µM (active); in assay [4] it was 50 µM (active); in assay [11] it was 50 µM (active); in [15], 13 µM (active); in assay [17], 12.5 µM (active).

As for `O=c1ccc(=O)[nH][nH]1`, the result in [1], in [2], in assay [3], in assay [4], in assay [5] and in assay [6] was inactive. The call (in assay [7]; in assay [8]; in [9]; in assay [10]; in assay [11]; with BCL2L11 (gene 10018)) was inactive. Besides, the compound was classed as inactive (in [12]; in assay [13]; in assay [18]; in the assay with Caspase-3 (Homo sapiens); in assay [14]; in [15]). Moreover, the AC50 in assay [17] was 4.2 µM (active).
